Measurements reported in article PMC12136788.
Substitutions are numbered along the chain they refer to. Whole data set: some 24,000 sequences, median “enrichment r” near 0.99, cut for the highest 2% near 3.7. Many of the other results were omitted from the sample, so the highest values are more common in it than they were.

T1: UNK ZnF1-3 (human, UniProt Q9C0B0 31-174)
T1 sequence: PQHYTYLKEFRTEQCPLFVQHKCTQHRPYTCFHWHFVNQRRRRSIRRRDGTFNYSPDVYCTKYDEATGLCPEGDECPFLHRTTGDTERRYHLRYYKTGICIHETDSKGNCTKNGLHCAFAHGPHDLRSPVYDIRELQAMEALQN

B1: chr17:15081082:15081083:+_ENSMUSG00000050088_ENSMUST00000052691|mus_mus|motif|central (ssRNA)
RNA: GGGAGUUCUACAGUCCGACGAUCUGCUCCAGCAUAUUCAAGGGAUCAGAAGAGAAUUUCAAGCACCAGUUUCAAAAUGCGGAUCAAUAUCGUCCAGAGAACUGAUUCCUCCUCUUGGGCUGCCUCUUCUGGAGCGUAAGCCUGCAACAGAGGAUUGAGCAUCA
B2: chr14:14948730:14948731:-_ENSMUSG00000021737_ENSMUST00000022256|mus_mus|FALSE|FALSE (ssRNA)
RNA: GGGAGUUCUACAGUCCGACGAUCAAAAACUGAAUAACGGCAUUCAUAGAGAGAAAACAGAUACUGCCGAACUGCUGGAAGACUGUGCAACACUUCAAGGAUCUCUGCCCCUUUAAUGACCUUUUCCCUGAGGUCCGGCCUUUCCAACAGAGGAUUGAGCAUCA
B3: chr15:76909541:76909542:-_ENSMUSG00000033565_ENSMUST00000166610|perfect_dup|FALSE|FALSE (ssRNA)
RNA: GGGAGUUCUACAGUCCGACGAUCCAACAUGAUCAAUAAUUUAUACACAUGGAGAGUAAUACAAAAAAUAAUGAAUAAAAGCUAAAGAUCUAACUACUCAACCUUCACAAUUCCAGCUACUUGAUAAUAGGAGUAACCCAAUGACAACAGAGGAUUGAGCAUCA
B4: chr15:76909541:76909542:-_ENSMUSG00000033565_ENSMUST00000166610|perfect_dup|motif|central (ssRNA)
RNA: B3 RNA with U82G, A83G
B5: chr2:47387792:47387793:-_ENSG00000143933_ENST00000272298|hu_hu|hu_hu_hu_mus_True|28_38 (ssRNA)
RNA: GGGAGUUCUACAGUCCGACGAUCUAAGGACAAUGACAGUAAGAUAAGGGAAGAAAACAUGGAGGAAUGAAGUCCUAAUUACUAUACAUGCAUAUUUUUUUGACAGUAGGGAGAAACACCUUUUACAGAUAAGUUACAAACAAACAACAGAGGAUUGAGCAUCA
B6: chr18:2804189:2804190:+_ENSG00000101596_ENST00000320876|hu_hu|FALSE|FALSE (ssRNA)
RNA: GGGAGUUCUACAGUCCGACGAUCCAAUGCCUUGGAUUUAAAACAUGACUCCUUCUUGAUACAAUGAAUUAUAAAAGCAAACUAGUUCCACAUAUUAAUUAUACGUUCAAGUCUAGUUCCUAAAAAGUCAUUUCUCUUUAACCUCAACAGAGGAUUGAGCAUCA

These binders were tested against T1, UNK ZnF1-3 (assay: nsRBNS (natural sequence RNA bind-n-seq); RBNS binding buffer (assumed for nsRBNS): 25 mM Tris pH 7.5, 150 mM KCl, 3 mM MgCl2, 0.01% Triton X-100, 500 ug/ml BSA, 20 U/ml SUPERase-In, 4 C; UNK is unkempt and MSI1 is Musashi-1; names of the RNAs are library labels; protein concentration not given here; high values mean tight binding).
B1 was tested, and the binding signal was 1.62 enrichment R.
Work on B2 yielded a binding signal of 1.41 enrichment R.
B3 showed a binding signal of 6.42 enrichment R.
Binder B4 has a binding signal of 8.91 enrichment R.
B5 showed a binding signal of 1.79 enrichment R.
Work on B6 yielded a binding signal of 1.05 enrichment R.
